Tg IFNy HTS – T. gondii growth inhibition with IFN-gamma, primary screen, cell-based | Toxoplasma gondii growth in IFN-gamma-treated host cells; hits give low values | activity change, negative = inhibition, % (test concentration not listed) | actives 3.8% (n = 69,000); in the data active means activity change below about -70%, passing the limit was not always enough;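 further: host cells are HeLa cells infected with Toxoplasma gondii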
Hits are given with their value; ! = a repeat was not active. The sample as a whole holds a higher share of hits than the screen did.

Results for COc1ccc(Cl)cc1S(=O)(=O)N(C)CC(=O)N1CCCCCC1 ?
Tg IFNy HTS: inactive

Results for COc1cccc(C(=O)N2CCC(C(=O)N3CCN(C)C(C(=O)O)C3)CC2)c1 (centres undefined) ?
Tg IFNy HTS: inactive

How did CCOCC1CN(C(=O)c2ccoc2)Cc2ncn(CC3CC3)c21 (centres undefined) do in these assays?
Tg IFNy HTS: inactive

Results for COC(=O)[C@@H]1C[C@@H](N(C)C)CN1C(=O)c1cc(C(C)C)oc1C ?
Tg IFNy HTS: inactive

What do the screens show for `CCOc1cc(C(=O)NCCc2csc(-c3cccc(F)c3)n2)cc(OCC)c1OCC`?
Tg IFNy HTS: inactive

What do the screens show for `CCc1nnc(-c2ccc3ccn(CC(=O)Nc4ccc(Cl)cn4)c3c2)o1`?
Tg IFNy HTS: inactive

What do the screens show for `Cc1cc(C)cc(NC(=O)C(=O)NCCc2csc(-c3ccc(F)cc3)n2)c1`?
Tg IFNy HTS: -93

Results for Cc1ccc(S(=O)(=O)NCCc2csc(-c3ccc(F)cc3)n2)cc1 ?
Tg IFNy HTS: inactive

What do the screens show for `COc1ccc(Cn2ccc3ccc(C(=O)NO)cc32)cc1`?
Tg IFNy HTS: inactive

What do the screens show for `CN(C)C(=O)NC1CC2(CCN(Cc3ccsc3)CC2)C1`?
Tg IFNy HTS: inactive

How did C[C@@H]1CN([C@@H](C)CO)C(=O)CCCn2nncc2CO[C@H]1CN(C)C(=O)c1cc(-c2ccccc2)on1 do in these assays?
Tg IFNy HTS: inactive

How did CCn1c(-c2cc(NC(=O)c3ccncc3)n[nH]2)cc2ccc(OC)cc21 do in these assays?
Tg IFNy HTS: -92

How did CN(C)C(=O)CN1CCC2(CCCN2Cc2cnn(C)c2)CC1 do in these assays?
Tg IFNy HTS: inactive

How did Cc1ccc2cc(C3(O)CCN(C(=O)CCn4cnnc4)CC3)ccc2n1 do in these assays?
Tg IFNy HTS: inactive

How did CC(=O)N(C)C1CCC2(CC1)CN(C(=O)C(C)C)Cc1ccccc1O2 (centres undefined) do in these assays?
Tg IFNy HTS: inactive

What do the screens show for `O=C(NCCc1csc(-c2ccccc2)n1)C1CCN(S(=O)(=O)c2ccccc2F)CC1`?
Tg IFNy HTS: inactive

How did CCN1CCC2(CN(CC(C)C)CC23CCN(C(=O)Cc2ccsc2)CC3)C1=O (centres undefined) do in these assays?
Tg IFNy HTS: inactive

What do the screens show for `CC(=O)Nc1cccc2c(C(=O)N3CCC(N4CCCCC4)CC3)ccnc12`?
Tg IFNy HTS: inactive

Results for CC(C)c1noc(C2CCCN2C(=O)c2cc(=O)c3ccccc3o2)n1 (centres undefined) ?
Tg IFNy HTS: inactive

Results for C[C@H]1O[C@@H](O[C@H]2[C@@H](O)C[C@H](O[C@H]3[C@@H](O)C[C@H](O[C@H]4CC[C@]5(C)C6CC[C@]7(C)[C@@H](C8=CC(=O)OC8)CC[C@]7(O)C6CC[C@@H]5C4)O[C@@H]3C)O[C@@H]2C)C[C@H](O)[C@@H]1O (some centres undefined) ?
Tg IFNy HTS: -79.7!

Results for COc1cccc(CNC(=O)c2c(O)c3cccnc3n(-c3ccccc3)c2=O)c1 ?
Tg IFNy HTS: inactive

Results for C[C@@H]1CN([C@H](C)CO)C(=O)CCCn2nncc2CO[C@H]1CN(C)Cc1cccc2c1OCCCO2 ?
Tg IFNy HTS: -88

What do the screens show for `Oc1cccc(-c2cn(CC3(c4cccc(F)c4)CCOCC3)nn2)c1`?
Tg IFNy HTS: inactive

How did COc1ccc(C(=O)N(c2ccc(C(C)C)cc2)C2(C(=O)NCc3ccccc3)CCN(C(C)=O)CC2)cc1 do in these assays?
Tg IFNy HTS: -95.5

What do the screens show for `COc1cc(C(=O)N2CCC(c3n[nH]c(=O)n3-c3ccccc3)CC2)ccn1`?
Tg IFNy HTS: inactive

What do the screens show for `O=S(=O)(N1CCCC1)N1CC(CN2CCOCC2)c2ccccc21` (centres undefined)?
Tg IFNy HTS: inactive

How did O=C(NC(=O)c1ccccc1O)c1ccoc1 do in these assays?
Tg IFNy HTS: -84.2

Results for COCc1nc(NCCn2cccc2)c2cnn(C)c2n1 ?
Tg IFNy HTS: inactive

How did CSc1ccc(CNC(=O)c2c(C)noc2C)s1 do in these assays?
Tg IFNy HTS: inactive

How did O=C(Nc1nnc(SCc2ccccc2)s1)C1COc2ccccc2C1 (centres undefined) do in these assays?
Tg IFNy HTS: -83

Results for Cc1ccc(S(=O)(=O)NC(=O)c2ccccc2)cc1 ?
Tg IFNy HTS: inactive

How did Cc1cccn2c(CNC(C)CCn3cccn3)cnc12 (centres undefined) do in these assays?
Tg IFNy HTS: inactive

What do the screens show for `Cc1nc2ncccn2c1C(=O)N1CCCC(C(=O)c2ccc3c4c(cccc24)CC3)C1` (centres undefined)?
Tg IFNy HTS: inactive

How did Cc1ccccc1CNC(=O)Cn1ncc2c(N3CCC(C)CC3)ncnc21 do in these assays?
Tg IFNy HTS: inactive

How did O=C(CCn1nnc(-c2ccccc2)n1)N1CCCn2cncc2C1 do in these assays?
Tg IFNy HTS: inactive

What do the screens show for `C#CCOC(=O)NC(=O)c1ccc(C(F)(F)F)cc1`?
Tg IFNy HTS: inactive

How did Cc1cccc(S(=O)(=O)N2C[C@H]3C[C@H](C(=O)NCC4CC4)[C@@H](C2)O3)c1 do in these assays?
Tg IFNy HTS: inactive

Assay outcomes deposited in PubChem BioAssay by Broad Institute.
